Experimental findings from PubChem BioAssay (EPA / NIEHS) are described below.

One may read the AC50 as the concentration at which the activity in the assay is half-maximal.

Test [1] deals with Cellular tumor antigen p53 (Homo sapiens) (UniProt P04637). Description: TOX21_p53_BLA_p5_ratio: Tox21 HCT-116 p53 Agonism Beta-lactamase Assay, Ratio, Phase 5 (AID 2283599). The method, boiled down: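 HCT-116 cells carrying a p53-inducible beta-lactamase reporter were seeded at 4000 cells/well and dosed after 5 h with compound in DMSO (217-fold dilution). After 16 h at 37C, CCF4-AM substrate was added for 2 h, and the 460/530 nm emission ratio was scored as gain-of-signal versus DMSO.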
Chain of Cellular tumor antigen p53 (Homo sapiens) (P04637 whole entry, looked up): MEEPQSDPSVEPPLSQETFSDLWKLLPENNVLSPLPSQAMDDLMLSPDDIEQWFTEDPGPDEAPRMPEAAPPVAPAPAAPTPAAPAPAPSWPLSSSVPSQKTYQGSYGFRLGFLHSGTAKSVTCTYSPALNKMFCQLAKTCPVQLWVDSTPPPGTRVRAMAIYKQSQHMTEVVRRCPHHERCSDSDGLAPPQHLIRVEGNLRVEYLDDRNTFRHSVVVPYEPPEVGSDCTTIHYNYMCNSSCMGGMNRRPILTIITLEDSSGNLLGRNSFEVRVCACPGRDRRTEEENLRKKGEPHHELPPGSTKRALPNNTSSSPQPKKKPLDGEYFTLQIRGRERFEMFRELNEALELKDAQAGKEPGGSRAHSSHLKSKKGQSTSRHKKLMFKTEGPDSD

A short description of test [2]: TOX21_p53_BLA_p5_viability: Viability Assessment in the Tox21 HCT-116 p53 Agonism Beta-lactamase Assay, Phase 5 (AID 2283600). The gist of the method: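 After the 460/530 nm beta-lactamase measurement, the wells received an ATP-detection luciferase reagent; signal was read 30 min later at RT. Compound treatment lasted 16 h on cells pre-incubated 5 h post-seeding.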

Test [3] can be described thus: Tanguay_ZF_120hpf_MORT_legacy: (Legacy) Oregon State University Tanguay Lab 120 Hour Post-fertilization zebrafish Assay for Mortality (AID 2283633).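 For AC50: fitted as increase in binary mortality versus DMSO negative control.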 The gist of the method:
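Static waterborne exposure from 6 to 120 hpf at 28C of single dechorionated wild-type (5D) embryos per well, 0.64% DMSO final. Death recorded present/absent by brightfield at 24 and 120 hpf.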

Test [4] is described as follows: Tanguay_ZF_120hpf_YSE_legacy: (Legacy) Oregon State University Tanguay Lab 120 Hour Post-fertilization zebrafish Assay for Yolk Sac Edema (AID 2283634). The gist of the method: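 Presence or absence of yolk sac edema was recorded at 120 hpf in surviving larvae. These were wild-type Tropical 5D embryos, chorion removed at 4 hpf, held in static exposure at 28C from 6 hpf with 0.64% DMSO vehicle.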

The nature of test [5]: Tanguay_ZF_120hpf_EYE_legacy: (Legacy) Oregon State University Tanguay Lab 120 Hour Post-fertilization zebrafish Assay for Eye Malformation (AID 2283636).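 Note: binary presence or absence of eye malformation scored by brightfield in 120 hpf larvae.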 The method, boiled down: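 Dechorionated wild-type Tropical 5D zebrafish embryos were exposed statically from 6 hpf, one per well, to 120 hpf at 28C in sealed, foil-covered plates with 0.64% DMSO. Eye malformation was scored present/absent by brightfield microscopy against DMSO controls.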

Test [6] is described as follows: Tanguay_ZF_120hpf_SNOU_legacy: (Legacy) Oregon State University Tanguay Lab 120 Hour Post-fertilization zebrafish Assay for Snout Malformation (AID 2283637). The method, boiled down: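 Tropical 5D wild-type zebrafish embryos, dechorionated with pronase at 4 hpf, were exposed singly from 6 hpf to 120 hpf statically at 28C in 0.64% DMSO. Snout malformation was scored present/absent by brightfield microscopy, fitted against DMSO.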

Test [7] in a line: Tanguay_ZF_120hpf_JAW_legacy: (Legacy) Oregon State University Tanguay Lab 120 Hour Post-fertilization zebrafish Assay for Jaw Malformation (AID 2283638). The method, boiled down: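 Binary jaw-malformation call at 120 hpf by brightfield microscopy. Embryos (Tropical 5D strain, chorion removed at 4 hpf) were dosed statically at 6 hpf, one per well, at 28C with 0.64% DMSO. Embryos that died were not scored.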

A short description of test [8]: Tanguay_ZF_120hpf_OTIC_legacy: (Legacy) Oregon State University Tanguay Lab 120 Hour Post-fertilization zebrafish Assay for Otic Vesicle Malformation (AID 2283639). The method, boiled down:
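Tropical 5D wild-type zebrafish embryos statically exposed in 0.64% DMSO at 28C until 120 hpf; 5uM trimethyltin chloride as positive control. Otic vesicle malformation scored present/absent by brightfield; dead embryos not scored; gain fitted versus DMSO.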

The nature of test [9]: Tanguay_ZF_120hpf_PE_legacy: (Legacy) Oregon State University Tanguay Lab 120 Hour Post-fertilization zebrafish Assay for Pericardial Edema (AID 2283640). The gist of the method:
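Scoring was binary, by brightfield microscopy at 120 hpf, and skipped where mortality occurred. Wild-type embryos were kept under sealed, foil-covered static exposure at 28C in 0.64% (vol/vol) DMSO.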

The nature of test [10]: Tanguay_ZF_120hpf_SOMI_legacy: (Legacy) Oregon State University Tanguay Lab 120 Hour Post-fertilization zebrafish Assay for Somite Malformation (AID 2283647). The gist of the method:
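Binary somite-defect scoring at 120 hpf, omitted for embryos that died, in wild-type (Tropical 5D) zebrafish with chorion removed by pronase at 4 hpf; static exposure began 6 hpf, single embryos per well, 28C, 0.64% DMSO; fitted positive versus DMSO.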

A short description of test [11]: Tanguay_ZF_120hpf_CFIN_legacy: (Legacy) Oregon State University Tanguay Lab 120 Hour Post-fertilization zebrafish Assay for Caudal Fin Malformation (AID 2283649). The gist of the method:
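Binary brightfield scoring of caudal fin defects at 120 hpf after static, light-shielded exposure at 28C from 6 hpf. Tropical 5D embryos, chorion removed with pronase at 4 hpf, final DMSO 0.64%.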

A short description of test [12]: Tanguay_ZF_120hpf_PIG_legacy: (Legacy) Oregon State University Tanguay Lab 120 Hour Post-fertilization zebrafish Assay for Pigmentation Malformation (AID 2283650). The gist of the method: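 Tropical 5D wild-type zebrafish embryos, dechorionated with pronase at 4 hpf, were exposed singly from 6 hpf to 120 hpf statically at 28C in sealed, dark plates with 0.64% DMSO; pigmentation scored present/absent by brightfield microscopy, fitted against DMSO.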

Test [13] in a line: Tanguay_ZF_120hpf_CIRC_legacy: (Legacy) Oregon State University Tanguay Lab 120 Hour Post-fertilization zebrafish Assay for Circulatory Malformation (AID 2283651). The gist of the method:
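Dechorionated wild-type 5D zebrafish embryos, one per well, statically exposed from 6 to 120 hpf at 28C with 0.64% DMSO; circulatory malformation scored present/absent by brightfield microscopy at 120 hpf, dead embryos excluded.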

A short description of test [14]: Tanguay_ZF_120hpf_SWIM_legacy: (Legacy) Oregon State University Tanguay Lab 120 Hour Post-fertilization zebrafish Assay for Swim Bladder Malformation (AID 2283654).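 Note: swim bladder malformation in each larva scored yes or no under brightfield.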 The gist of the method: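 Dechorionated Tropical 5D wild-type embryos, placed singly from 6 hpf, were statically exposed at 28C to 120 hpf with 0.64% DMSO final; swim bladder malformation was scored present/absent by brightfield microscopy, gain of signal relative to DMSO controls.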

Test [15] can be described thus: Tanguay_ZF_120hpf_TRUN_legacy: (Legacy) Oregon State University Tanguay Lab 120 Hour Post-fertilization zebrafish Assay for Truncated Body (AID 2283655). The gist of the method: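 Binary presence/absence of truncated body is recorded at 120 hpf by brightfield, with non-mortality endpoints skipped after death. Exposure is static from 6 hpf in sealed dark plates at 28C, using dechorionated wild-type zebrafish, 0.64% DMSO.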

The nature of test [16]: Tanguay_ZF_120hpf_AXIS_legacy: (Legacy) Oregon State University Tanguay Lab 120 Hour Post-fertilization zebrafish Assay for Body Axis Malformation (AID 2283635). The gist of the method: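 Binary scoring of axis defects at 120 hpf under brightfield, fitted positive versus DMSO. Tropical 5D embryos, chorion removed by pronase at 4 hpf, were singly exposed in sealed, dark plates at 28C from 6 hpf; DMSO 0.64% final.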

In test [17] the target is Cellular tumor antigen p53 (Homo sapiens) (UniProt P04637). Description: TOX21_p53_BLA_p4_ratio: Tox21 HCT-116 p53 Agonism Beta-lactamase Assay, Ratio, Phase 4 (AID 2283601). The method, boiled down:
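HCT116 cells carrying an inducible beta-lactamase reporter were plated at 4000 cells/well, rested 5 h, then exposed to compounds in DMSO (217-fold dilution) for 16 h at 37C. CCF4-AM substrate was loaded 2 h at room temperature; 460/530 nm emission ratio scored gain-of-signal versus DMSO.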

Molecules are shown by their SMILES. “And” between values parts separate entries of the source, which are not always exact repeats. Equal values may be shown once. Results filed as inconclusive are left out. Where a structure was tested more than once in an assay, its records may differ in their call. The source made the active and inactive calls. Rule for the calls: active = hit-call score of the fitted dose curve at least 0.9, where 1 is the maximum; inconclusive = response in the unintended direction; inactive = score below 0.9.

As to `O=C(O)C(F)(F)C(F)(F)C(F)(F)C(F)(F)C(F)(F)C(F)(F)C(F)(F)C(F)(F)F`, the AC50 in [1] was 82.9 µM (active). For the same compound, the result in test [2], in test [3], in test [4], in test [5], in test [6] and in test [7] was inactive. The outcome in [8], in [9], in test [10], in test [11], in [12] and in [13] was inactive. The call in test [14] and in test [15] was inactive.
Turning to `Cc1cccc(C)c1N`, the result in [1], in [3], in test [4], in [16], in test [5] and in test [6] was inactive. The call in [9], in test [11], in [12], in test [13], in test [14] and in test [15] was inactive.
In the case of `c1cc2ccc3cccc4ccc(c1)c2c34`, the compound was called inactive in [2], in [3], in test [4], in test [16], in [5] and in test [6]. Moreover, the outcome in test [8], in test [9], in [11], in [12], in test [13] and in test [14] was inactive. In [15], the compound was classed as inactive.
`c1ccc(-c2ccccc2)cc1`: the compound was classed as inactive in test [2], in test [3], in [4], in test [16], in test [5] and in [7]. For the same compound, the call in test [8], in test [9], in test [10], in test [12], in test [14] and in [15] was inactive.
Consider `CC(C)(c1ccccc1)c1ccc(O)cc1`, for which the concentration at half-maximal activity (AC50) was 73.1 µM (active) in test [1]; 81.7 µM (active) and 70.4 µM (active) in [17]; 19.1 µM (active) in test [3]. Further, the result in [1], in [2], in [16], in test [5], in test [8] and in test [9] was inactive. For the same compound, the compound was called inactive in test [10], in [11], in test [12], in test [13] and in test [14].
Take `O=C(N[C@H]1CN2CCC1CC2)c1cc2ccoc2cn1`: the compound was called inactive in test [2], in test [17], in [3], in [4], in test [5] and in test [6]. Moreover, the outcome in test [7], in [8], in [9], in test [10], in test [11] and in test [12] was inactive. Also, the compound was classed as inactive in test [13], in test [14] and in test [15].
Take `CCCCCCCCCC[N+](C)(C)CCCCCCCCCC`: the AC50 in test [1] was 72.9 µM (active) and 39.8 µM (active); in [2], 23 µM (active); in [3] it was 13.6 µM (active). Further, the compound was called inactive in [4], in [5], in [6], in test [7], in [8] and in test [9]. For the same compound, the compound was called inactive in test [11], in test [13], in test [14] and in test [15].
For `Cc1ccc(O)c(C)c1`, the outcome in test [1], in [2], in test [17], in test [3], in [4] and in test [5] was inactive. In addition, the compound was classed as inactive in [6], in test [7], in test [8], in test [9], in [10] and in test [11]. Also, the result in test [12], in test [13], in test [14] and in test [15] was inactive.
